# Active and inactive are the calls of the source. Rule for the calls: active = hit-call score of the fitted dose curve at least 0.9, where 1 is the maximum; inactive = score below 0.9.
# Legend:
# Settings in all cases: mRNA level, 48 h; actives raise or lower the signal
# [1] = read-out: Glutamate-cysteine ligase regulatory (GCLM), GCLM (gene 2730); test: LTEA_HepaRG_GCLM: Life Technologies and Expression Analysis (LTEA) Assay for Glutamate-cysteine ligase regulatory (GCLM) using HepaRG (AID 2283500)
# Summary of the method: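 HepaRG, 48 h dosing, 100 uM top, half-log x8, 0.5% DMSO vehicle. Readout: GCLM mRNA by TaqMan qRT-PCR, housekeeping-normalized (ACTB/GAPDH/POLR2A). Curves fit bidirectionally vs DMSO baseline.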
# [2] = read-out: Glutathione S-transferase M3 (GSTM3), GSTM3 (gene 2947); test: LTEA_HepaRG_GSTM3: Life Technologies and Expression Analysis (LTEA) Assay for Glutathione S-transferase M3 (GSTM3) using HepaRG (AID 2283501)
# Summary of the method: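 Differentiated human HepaRG cells were exposed in duplicate for 48 h in serum-free induction medium, 8 points from 100 uM top in half-log steps, 0.5% DMSO. GSTM3 mRNA was measured by TaqMan qRT-PCR, normalized to ACTB, GAPDH and POLR2A; bidirectional fit versus DMSO.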
# [3] = read-out: Heat shock 70 kDa protein 1 (HSPA1A), gene 3303; test: LTEA_HepaRG_HSPA1A: Life Technologies and Expression Analysis (LTEA) Assay for Heat shock 70 kDa protein 1 (HSPA1A) using HepaRG (AID 2283502)
# Summary of the method: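 HepaRG, 48 h exposure, 8-pt half-log CRC from 100 uM in 0.5% DMSO, duplicates. Readout: TaqMan qRT-PCR of HSPA1A mRNA, housekeeping-normalized (ACTB/GAPDH/POLR2A). Bidirectional fit vs 0.5% DMSO baseline.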
# [4] = read-out: Hypoxia-inducible factor 1-alpha (Homo sapiens) (UniProt Q16665); test: LTEA_HepaRG_HIF1A: Life Technologies and Expression Analysis (LTEA) Assay for Hypoxia-inducible factor 1 (HIF1A) Trancription factor using HepaRG (AID 2283503)
# Summary of the method: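 Gain- or loss-of-signal HIF1A mRNA changes are fitted against a DMSO baseline. HepaRG cultures receive eight concentrations, highest 100 uM, for 48 h in serum-free induction medium with 0.5% DMSO.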
# [5] = read-out: 3-Hydroxy-3-Methylglutaryl-CoA Synthase 2 (HMGCS2), HMGCS2 (gene 3158); test: LTEA_HepaRG_HMGCS2: Life Technologies and Expression Analysis (LTEA) Assay for 3-Hydroxy-3-Methylglutaryl-CoA Synthase 2 (HMGCS2) using HepaRG (AID 2283504)
# Summary of the method: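 Human HepaRG cells in serum-free induction medium were exposed in duplicate for 48 h to 8-point half-log series from 100 uM top in 0.5% DMSO. HMGCS2 mRNA measured by TaqMan qRT-PCR, normalised to ACTB, GAPDH, POLR2A; bidirectional fit versus DMSO.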
# HGF (gene 3082) = test: LTEA_HepaRG_HGF: Life Technologies and Expression Analysis (LTEA) Assay for Hepatocyte Growth Facto (HGF) using HepaRG (AID 2283505)
# Summary of the method: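 Differentiated HepaRG cells in serum-free induction medium exposed 48 h in duplicate, 8 half-log concentrations from 100 uM in 0.5% DMSO. HGF mRNA by qRT-PCR, normalised to ACTB, GAPDH, POLR2A; bidirectional fitting.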
# [6] = read-out: Insulin Like Growth Factor 1 (IGF1), IGF1 (gene 3479); test: LTEA_HepaRG_IGF1: Life Technologies and Expression Analysis (LTEA) Assay for Insulin Like Growth Factor 1 (IGF1) using HepaRG (AID 2283506)
# Summary of the method: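 qRT-PCR readout of IGF1 mRNA, normalized to three housekeeping genes, after 48 h chemical exposure of HepaRG cells. Concentrations: 8-point half-log series, top 100 uM, 0.5% DMSO vehicle. Gain or loss fitted against DMSO baseline.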
# [7] = read-out: Intercellular Adhesion Molecule 1 (ICAM1), ICAM1 (gene 3383); test: LTEA_HepaRG_ICAM1: Life Technologies and Expression Analysis (LTEA) Assay for Intercellular Adhesion Molecule 1 (ICAM1) using HepaRG (AID 2283507)
# Summary of the method: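 Differentiated human HepaRG cells in serum-free induction medium exposed 48 h in duplicate to 8 half-log concentrations (top 100 uM, 0.5% DMSO). ICAM1 mRNA quantified by TaqMan qRT-PCR, normalized to ACTB, GAPDH and POLR2A; bidirectional fitting versus DMSO.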
# [8] = read-out: Insulin-like growth factor-binding protein 1 (IGFBP1), IGFBP1 (gene 3484); test: LTEA_HepaRG_IGFBP1: Life Technologies and Expression Analysis (LTEA) Assay for Insulin-like growth factor-binding protein 1 (IGFBP1) using HepaRG (AID 2283508)
# Summary of the method: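 HepaRG cells, plated 48 h then switched to serum-free induction medium, exposed in duplicate for 48 h to 8-point half-log series from 100 uM in 0.5% DMSO. mRNA measured by qRT-PCR, normalized to ACTB/GAPDH/POLR2A; bidirectional fit versus DMSO.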
# [9] = read-out: Interleukin 6 (IL6), IL6 (gene 3569); test: LTEA_HepaRG_IL6: Life Technologies and Expression Analysis (LTEA) Assay for Interleukin 6 (IL6) using HepaRG (AID 2283509)
# Summary of the method: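 qRT-PCR read-out of IL6 transcript, normalized to three housekeeping genes, after 48 h chemical exposure of HepaRG cells; 8-point half-log series, top 100 uM, 0.5% DMSO vehicle. Bidirectional curve fitting against DMSO baseline.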
# [10] = read-out: Interleukin 6 Receptor (IL6R), IL6R (gene 3570); test: LTEA_HepaRG_IL6R: Life Technologies and Expression Analysis (LTEA) Assay for Interleukin 6 Receptor (IL6R) using HepaRG (AID 2283510)
# Summary of the method: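 HepaRG, 48 h exposure, 8-pt half-log series, top 100 uM, 0.5% DMSO vehicle, duplicates. Read-out: TaqMan qRT-PCR of IL6R transcript, housekeeping-gene normalized. Gain or loss fitted relative to DMSO baseline.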
# [11] = read-out: Potassium channel subfamily K member 1 (KCNK1), KCNK1 (gene 3775); test: LTEA_HepaRG_KCNK1: Life Technologies and Expression Analysis (LTEA) Assay for Potassium channel subfamily K member 1 (KCNK1) using HepaRG (AID 2283511)
# Summary of the method: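 HepaRG, 48 h exposure, 8-pt half-log series top 100 uM, 0.5% DMSO vehicle, duplicates. Readout: KCNK1 transcript by qRT-PCR (Fluidigm array), housekeeping-normalized; bidirectional curve fit relative to DMSO baseline.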
# [12] = read-out: Keratin 19 (KRT19), KRT19 (gene 3880); test: LTEA_HepaRG_KRT19: Life Technologies and Expression Analysis (LTEA) Assay for Keratin 19 (KRT19) using HepaRG (AID 2283512)
# Summary of the method: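 Differentiated HepaRG cells in serum-free induction medium, exposed 48 h in duplicate to 8 half-log concentrations up to 100 uM in 0.5% DMSO. KRT19 mRNA by qRT-PCR, normalized to ACTB, GAPDH, POLR2A; bidirectional fit vs DMSO.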
# [13] = read-out: JUN Transcription Factor, JUN (gene 3725); test: LTEA_HepaRG_JUN: Life Technologies and Expression Analysis (LTEA) Assay for JUN Transcription Factor using HepaRG (AID 2283513)
# Summary of the method: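 HepaRG, 48 h exposure, 8-pt half-log series top 100 uM, 0.5% DMSO, duplicate. JUN mRNA by qRT-PCR (Fluidigm), housekeeping-normalized (ACTB/GAPDH/POLR2A); bidirectional curve fit vs DMSO baseline.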
# [14] = read-out: Lipase C (LIPC), LIPC (gene 3990); test: LTEA_HepaRG_LIPC: Life Technologies and Expression Analysis (LTEA) Assay for Lipase C (LIPC) using HepaRG (AID 2283514)
# Summary of the method: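 HepaRG, 48 h exposure, 8-pt half-log series from 100 uM in 0.5% DMSO, duplicates. Readout: LIPC mRNA by Fluidigm qRT-PCR, housekeeping-normalized (ACTB/GAPDH/POLR2A). Gain or loss fitted bidirectionally against DMSO baseline.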
# [15] = read-out: Lipoprotein lipase (LPL), LPL (gene 4023); test: LTEA_HepaRG_LPL: Life Technologies and Expression Analysis (LTEA) Assay for Lipoprotein lipase (LPL) using HepaRG (AID 2283515)
# Summary of the method: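 HepaRG, 48 h exposure, 8-pt half-log dilutions from 100 uM, 0.5% DMSO vehicle, duplicates; qRT-PCR (Fluidigm array) of LPL mRNA vs housekeeping genes; bidirectional curve fit relative to DMSO baseline.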
# [16] = read-out: MicroRNA 122 (MIR122), gene 406906; test: LTEA_HepaRG_MIR122: Life Technologies and Expression Analysis (LTEA) Assay for MicroRNA 122 (MIR122) using HepaRG (AID 2283516); note: the transcript read is the microRNA miR-122
# Summary of the method: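 qRT-PCR read-out (TaqMan, Fluidigm array), normalized to three housekeeping genes; HepaRG cells dosed 48 h at 8 concentrations up to 100 uM in 0.5% DMSO, duplicate; gain or loss fitted against DMSO baseline.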
# [17] = read-out: matrix metalloproteinase-10 (MMP10), MMP10 (gene 4319); test: LTEA_HepaRG_MMP10: Life Technologies and Expression Analysis (LTEA) Assay for matrix metalloproteinase-10 (MMP10) using HepaRG (AID 2283517)
# Summary of the method: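 Transcript levels come from Fluidigm qRT-PCR normalized to three housekeeping genes, with curves fitted bidirectionally against 0.5% DMSO. Human HepaRG cells were dosed for 48 hours at concentrations up to 100 uM.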
# MYC, MYC (gene 4609) = test: LTEA_HepaRG_MYC: Life Technologies and Expression Analysis (LTEA) Assay for MYC using HepaRG (AID 2283518)
# Summary of the method: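 Differentiated HepaRG cells exposed 48 h in serum-free induction medium to 8 concentrations (top 100 uM, half-log steps; 0.5% DMSO), duplicate. MYC mRNA measured by Fluidigm qRT-PCR, normalized to ACTB, GAPDH, POLR2A; bidirectional fit versus DMSO.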
# [18] = read-out: matrix metalloproteinase-3 (MMP3), MMP3 (gene 4314); test: LTEA_HepaRG_MMP3: Life Technologies and Expression Analysis (LTEA) Assay for matrix metalloproteinase-3 (MMP3) using HepaRG (AID 2283519)
# Summary of the method: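 qRT-PCR read-out of MMP3 mRNA (normalised to three housekeeping genes) in HepaRG liver cells after 48 h chemical exposure; 8-point half-log series, top 100 uM, 0.5% DMSO vehicle. Bidirectional curve fitting against DMSO baseline.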
# Chain of Hypoxia-inducible factor 1-alpha (Homo sapiens) (Q16665 whole entry, looked up): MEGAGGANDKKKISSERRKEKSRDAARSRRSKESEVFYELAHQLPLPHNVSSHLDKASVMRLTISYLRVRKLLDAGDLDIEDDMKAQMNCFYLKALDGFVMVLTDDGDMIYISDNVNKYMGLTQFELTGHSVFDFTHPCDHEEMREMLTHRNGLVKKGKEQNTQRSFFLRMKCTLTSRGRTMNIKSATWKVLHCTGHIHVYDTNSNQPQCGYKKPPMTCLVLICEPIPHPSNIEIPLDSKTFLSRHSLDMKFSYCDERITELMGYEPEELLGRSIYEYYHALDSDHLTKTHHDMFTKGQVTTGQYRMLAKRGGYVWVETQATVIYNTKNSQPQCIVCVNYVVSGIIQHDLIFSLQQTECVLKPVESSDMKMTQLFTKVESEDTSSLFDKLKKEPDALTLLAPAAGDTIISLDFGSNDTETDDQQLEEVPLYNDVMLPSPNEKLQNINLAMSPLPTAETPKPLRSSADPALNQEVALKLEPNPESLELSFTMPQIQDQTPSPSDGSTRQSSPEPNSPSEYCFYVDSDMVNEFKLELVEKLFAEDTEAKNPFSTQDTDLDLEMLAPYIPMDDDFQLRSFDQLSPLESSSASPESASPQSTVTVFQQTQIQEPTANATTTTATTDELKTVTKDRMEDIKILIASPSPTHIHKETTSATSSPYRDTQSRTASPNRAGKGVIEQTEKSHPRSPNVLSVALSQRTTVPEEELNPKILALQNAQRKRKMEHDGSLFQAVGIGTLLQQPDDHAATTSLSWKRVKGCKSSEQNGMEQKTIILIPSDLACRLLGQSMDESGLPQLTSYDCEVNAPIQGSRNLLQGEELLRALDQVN
smiles,measurement,setting,value
CS(=O)(=O)c1cc(C(F)(F)F)ccc1C(=O)c1cnoc1C1CC1,outcome,[1],inactive
same,outcome,[2],inactive
same,outcome,[3],inactive
same,outcome,[4],inactive
same,outcome,[5],inactive
same,outcome,HGF (gene 3082),inactive
same,outcome,[6],inactive
same,outcome,[7],inactive
same,outcome,[8],inactive
same,outcome,[9],inactive
same,outcome,[10],inactive
same,outcome,[11],inactive
same,outcome,[12],inactive
same,outcome,[13],inactive
same,outcome,[14],inactive
same,outcome,[15],inactive
same,outcome,[16],inactive
same,outcome,[17],inactive
same,outcome,"MYC, MYC (gene 4609)",inactive
same,outcome,[18],inactive
Cc1c(COC(=O)[C@@H]2[C@H](/C=C(\Cl)C(F)(F)F)C2(C)C)cccc1-c1ccccc1,outcome,[1],inactive
same,outcome,[2],inactive
same,outcome,[3],inactive
same,outcome,[4],inactive
same,outcome,[5],inactive
same,outcome,HGF (gene 3082),inactive
same,AC50,[6],34.7 µM (active)
same,outcome,[7],inactive
same,outcome,[8],inactive
same,outcome,[9],inactive
same,outcome,[10],inactive
same,outcome,[11],inactive
same,outcome,[12],inactive
same,outcome,[13],inactive
same,outcome,[14],inactive
same,outcome,[15],inactive
same,outcome,[16],inactive
same,outcome,[17],inactive
same,outcome,"MYC, MYC (gene 4609)",inactive
same,outcome,[18],inactive
Cc1ccc(N=CN(C)C=Nc2ccc(C)cc2C)c(C)c1,outcome,[1],inactive
same,outcome,[2],inactive
same,outcome,[3],inactive
same,outcome,[4],inactive
same,outcome,[5],inactive
same,outcome,HGF (gene 3082),inactive
same,outcome,[6],inactive
same,outcome,[7],inactive
same,outcome,[8],inactive
same,outcome,[9],inactive
same,outcome,[10],inactive
same,outcome,[11],inactive
same,outcome,[12],inactive
same,outcome,[13],inactive
same,outcome,[14],inactive
same,outcome,[15],inactive
same,outcome,[16],inactive
same,outcome,[17],inactive
same,outcome,"MYC, MYC (gene 4609)",inactive
same,outcome,[18],inactive
O=P(O)(O)CCCl,outcome,[1],inactive
same,outcome,[2],inactive
same,outcome,[3],inactive
same,outcome,[4],inactive
same,outcome,[5],inactive
same,outcome,HGF (gene 3082),inactive
same,outcome,[6],inactive
same,outcome,[7],inactive
same,outcome,[8],inactive
same,outcome,[9],inactive
same,outcome,[10],inactive
same,outcome,[11],inactive
same,outcome,[12],inactive
same,outcome,[13],inactive
same,outcome,[14],inactive
same,outcome,[15],inactive
same,outcome,[16],inactive
same,outcome,[17],inactive
same,outcome,"MYC, MYC (gene 4609)",inactive
same,outcome,[18],inactive

# Source: PubChem BioAssay (EPA / NIEHS)
